# From PubChem BioAssay (NCI)
# The panel holds about 83,000 compounds, 20% with a hit somewhere; the sample as a whole holds those more often.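 Values shown are percent growth following 48 h exposure of cells in 96-well plates to a single concentration of compound; below 10 was considered active.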 Active and inactive are the calls of the source.
# System: SR leukemia
# Assay: NCI-60 one-dose screen, 48 h (100 = growth as untreated, 0 = no growth, -100 = all killed)
# Conditions: 10 µM unless noted
# Description: Growth inhibition of the SR human tumor cell line is measured as a screen for anti-cancer activity. Cells are grown in 96 well plates and exposed to the test compound for 48 hours. Compounds are tested at a single concentration, which is 10^-5 M for most compounds. The reported endpoint is percent growth (GI% or GIPRCNT), where numbers from 0 - 100% represent growth inhibition, and numbers from -100% - 0 represent cell death. For example, a value of 40 represents 60% growth inhibition. A value of 0 means no net growth occurred over the course of the experiment. A value of -40 indicates 40% of cells at the beginning of the experiment died by the end of the experiment. A value of -100 means all cells are dead at the end of the experiment.
# NCI-60 Human Tumor Cell Lines Screen was performed using the standard one-dose NCI protocol, which is described in more detail at https://dtp.cancer.gov/discovery_development/nci-60/default.htm.
# Compounds with GIPRCNT values below 10 were considered active. Activity score was based on GIPRCNT using the following formula: […]
# Score is 0 for GIPRCNT values of 100 or above, 50 for GIPRCNT values of 0, and 100 for GIPRCNT values of -100.
row,Structure (SMILES),growth
1,CN(C)c1ccc2cc(-c3ccccc3F)c(N)nc2c1,6.09% (active)
2,Cc1nc(Nc2ccc(NC(=S)Nc3ccccc3)cc2)nc2nc(Nc3ccc(S(=O)(=O)O)cc3)[nH]c(=O)c12,47.5% (inactive)
3,COC(=O)Nc1nc2ccc(C(=O)C3CC3)cc2[nH]1,-21.7% (active)
4,Cc1cc(Cc2cc(C)cc(C(C)(C)C)c2O)c(O)c(C(C)(C)C)c1,-7.3% (active)
5,O=C(Nc1ccccn1)[C@H](O)[C@@H](O)C(=O)N1CCOCC1,120% (inactive)
6,O=c1[nH]c(NCc2nnnn2-c2ccc(Br)cc2)nc2sc3c(c12)CCCC3,86.3% (inactive)
7,O=C(Oc1ccc[nH]c1=O)c1cc([N+](=O)[O-])cc([N+](=O)[O-])c1,136% (inactive)
8,O=C(CCc1nc(-c2cccc(Cl)c2)no1)Nc1ccccn1,89.1% (inactive)
9,COc1ccccc1C(=O)NC(=S)Nc1ccc(-c2nc3ccccc3[nH]2)cc1,13.6% (inactive)
10,COc1cc2c(c(OC)c1OC)C(=O)/C(=C/c1cc(C)c(O)c(C)c1)S2,33.8% (inactive)
11,CC(C)CCC[C@@H](C)[C@H]1CCC2C3=CCC4C(=O)C=CC(=O)C4C3CC[C@@]21C (stereo not given in full),13.2% (inactive)
12,Nc1c(C(=O)c2ccccc2)nnc2ncnn12,94.6% (inactive)
13,Clc1ccc(/C=N\N=c2\scc(-c3ccc(Cl)cc3)n2/N=C/c2ccc(Cl)cc2)cc1,93% (inactive)
14,Cc1ccc(/C=C(\C#N)n2nnc3cc(Cl)c(Cl)cc32)cc1,17.3% (inactive)
15,CC12CC(C#N)CCC1O2 (stereo not given),98.9% (inactive)
16,COc1ccc(-c2cncnc2N)cc1OC,102% (inactive)
17,N#Cc1c(-c2ccc(C(F)(F)F)cc2)cc(N2CC(O)C2)n2c1nc1ccccc12,73.5% (inactive)
18,Cc1ccc2c(n1)C(=O)C(Oc1ccc(F)cc1)=CC2=O,64.6% (inactive)
19,CCNCCNc1cc(-c2cccc(C(F)(F)F)c2)c(C#N)c2nc3ccccc3n12,-37.5% (active)
20,CN=C1C=CC(=C(c2ccc(N(C)C)cc2)c2ccc(N(C)C)cc2)C=C1,-10.9% (active)

row,Structure (SMILES),growth
1,COc1ccc(-c2nc3ncccn3c2/C=C/C(=O)c2cc(OC)c(OC)c(OC)c2)cc1,-2.39% (active)
2,O=C1CSC(c2ccc(O)cc2)N1c1nnc(Cn2cnnc2)o1 (stereo not given),3.17% (active)
3,CN(C)c1ccc(C#Cc2c(F)cccc2Cl)cc1,94.3% (inactive)
4,CCN(CC)CCNc1ccc(C)c2sc3cc(C)ccc3c(=O)c12,6.89% (active)
5,COc1ccc(CN2C(=O)/C(=C\c3cc(OC)c(OC)c(OC)c3)c3ccccc32)cc1,-21.6% (active)
6,O=C1/C(=C/c2ccc([N+](=O)[O-])cc2)COc2ccc(O)c(O)c21,-1.74% (active)
7,COc1cc(-c2ccc(-c3ccc(C(=N)N)nc3)s2)cc(OC)c1OC,6.31% (active)
8,O=C(O)CC1Sc2ccccc2NC1=O (stereo not given),61.1% (inactive)
9,COc1ccc(/C=C2\COc3ccc(O)cc3C2=O)c(OC)c1,19.5% (inactive)
10,Cc1c(C(N)=O)sc2nc(C)n(/N=c3\scc(-c4ccccc4)n3Cc3ccccc3)c(=O)c12,12.8% (inactive)
11,CCCCOC(=O)c1ccc(NC(=O)C(C)N2CCOCC2)cc1 (stereo not given),98.1% (inactive)
12,CC(=O)c1ccc2c(c1)CCN2,93.4% (inactive)
13,O=C(NCCN1CCC(O)CC1)c1cc2c(o1)C(=O)c1ccccc1C2=O,13.4% (inactive)
14,CC(C)OCCCNCC(=O)Nc1ccc(S(=O)(=O)c2ccc(NC(=O)CNCCCOC(C)C)cc2)cc1,61.6% (inactive)
15,CCN(CC)CCOC(=O)N1c2ccccc2Sc2ccccc21,98.6% (inactive)
16,CC(=O)NCC(=O)Nc1ccc(-c2nnc3ccccn23)nc1.CC(=O)NCC(=O)Nc1ccc(-c2nnc3ccccn23)nc1.[Pt+2],104% (inactive)
17,CC(c1ccc(-n2cccn2)cc1)c1cnc(N2CCc3ccc(C(N)=O)cc3C2)s1 (stereo not given),53.5% (inactive)
18,O=C1CSC(c2ccccc2Cl)N1c1nnc(Cn2cnnc2)o1 (stereo not given),-23.1% (active)
19,CCC(C)NCc1ccccc1 (stereo not given),104% (inactive)
20,COc1ccc(-c2cc(-c3cc(OC)ccc3OC)[nH]c(=O)c2C#N)cc1,14.2% (inactive)
